For part of these data: Results with a measured potency or affinity are listed apart.
What was measured:
Parameters in all cases: scale not given: direction of the effect not stated beside the values
[1] = target: Protein translocase subunit SecA (Escherichia coli (strain K12)) (UniProt P10408); assay: Assay to Identify E. coli SecA ATPase Inhibitors; assay type: functional; conditions: 30 µM
[2] = target: T1, Ubiquitin-activating enzyme e1, putative (Leishmania donovani (strain BPK282A1)) (UniProt E9BSI1); assay: Leishmania donovani Ubiquitin Activating Enzyme (LdE1); assay type: functional; conditions: 30 µM
T1 sequence (whole entry): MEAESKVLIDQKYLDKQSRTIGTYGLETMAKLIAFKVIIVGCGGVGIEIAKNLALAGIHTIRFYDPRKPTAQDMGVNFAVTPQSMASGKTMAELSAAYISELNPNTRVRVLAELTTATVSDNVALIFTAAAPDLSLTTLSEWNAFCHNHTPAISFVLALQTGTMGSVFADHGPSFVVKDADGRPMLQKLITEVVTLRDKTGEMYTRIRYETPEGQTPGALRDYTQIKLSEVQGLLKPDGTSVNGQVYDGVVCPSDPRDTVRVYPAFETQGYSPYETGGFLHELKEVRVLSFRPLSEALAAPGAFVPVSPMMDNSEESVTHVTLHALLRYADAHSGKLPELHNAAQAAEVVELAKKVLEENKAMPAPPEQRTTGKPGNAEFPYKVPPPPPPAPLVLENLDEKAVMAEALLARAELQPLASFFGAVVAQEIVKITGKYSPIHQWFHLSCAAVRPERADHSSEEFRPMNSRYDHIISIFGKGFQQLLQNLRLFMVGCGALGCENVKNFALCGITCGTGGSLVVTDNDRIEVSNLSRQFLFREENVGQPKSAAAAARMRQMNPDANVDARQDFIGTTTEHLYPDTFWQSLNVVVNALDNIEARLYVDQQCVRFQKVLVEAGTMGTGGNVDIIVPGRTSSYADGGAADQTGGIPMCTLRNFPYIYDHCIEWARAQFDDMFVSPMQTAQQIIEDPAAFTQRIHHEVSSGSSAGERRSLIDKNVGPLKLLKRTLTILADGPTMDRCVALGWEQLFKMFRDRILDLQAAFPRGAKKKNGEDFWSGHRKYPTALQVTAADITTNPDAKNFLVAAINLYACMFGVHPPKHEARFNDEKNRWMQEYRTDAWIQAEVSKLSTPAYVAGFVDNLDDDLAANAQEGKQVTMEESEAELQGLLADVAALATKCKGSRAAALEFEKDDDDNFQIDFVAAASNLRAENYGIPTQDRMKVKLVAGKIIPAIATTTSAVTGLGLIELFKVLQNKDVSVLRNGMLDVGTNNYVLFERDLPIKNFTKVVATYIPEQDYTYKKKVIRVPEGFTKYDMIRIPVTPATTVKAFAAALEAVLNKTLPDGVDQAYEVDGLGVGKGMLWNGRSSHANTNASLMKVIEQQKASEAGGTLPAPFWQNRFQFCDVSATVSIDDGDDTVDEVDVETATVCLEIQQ

[3] = target: T2, Aspartate--tRNA(Asp/Asn) ligase (Mycobacterium tuberculosis (strain ATCC 25618 / H37Rv)) (UniProt P9WFW3); assay: Assay for Asp RNA synthetase-1 from Mycobacterium tuberculosis; assay type: functional; conditions: 30 µM; also: in the data most compounds retested in dose-response had high values
T2 sequence (whole entry): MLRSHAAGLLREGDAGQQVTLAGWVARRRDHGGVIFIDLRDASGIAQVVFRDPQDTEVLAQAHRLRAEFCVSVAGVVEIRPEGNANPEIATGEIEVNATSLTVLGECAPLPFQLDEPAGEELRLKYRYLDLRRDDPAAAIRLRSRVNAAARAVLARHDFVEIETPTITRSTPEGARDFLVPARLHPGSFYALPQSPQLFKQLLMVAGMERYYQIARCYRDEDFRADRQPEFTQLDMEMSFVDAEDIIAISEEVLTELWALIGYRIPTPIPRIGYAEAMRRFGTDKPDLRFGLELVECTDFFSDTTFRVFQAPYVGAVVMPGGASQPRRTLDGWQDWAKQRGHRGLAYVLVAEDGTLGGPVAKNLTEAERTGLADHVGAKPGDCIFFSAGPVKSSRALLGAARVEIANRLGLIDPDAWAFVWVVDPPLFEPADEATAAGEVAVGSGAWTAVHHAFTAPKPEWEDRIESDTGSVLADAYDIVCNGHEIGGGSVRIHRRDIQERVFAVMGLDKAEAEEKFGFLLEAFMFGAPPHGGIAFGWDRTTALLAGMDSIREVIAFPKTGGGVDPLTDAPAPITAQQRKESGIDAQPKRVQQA

[4] = target: AMP-activated protein kinase, AMPK (Homo sapiens) (UniProt P54646+O43741+P54619+Q9UGJ0+Q9Y478+Q13131+Q9UGI9); assay: AMP-dependent Kinase enzyme assay. An in vitro enzyme assay that detects ADP turnover that is directly proportional to AMPK activity. This uses naive AMPK that is activated during the assay with MK-8722; assay type: functional; conditions: 30 µM
[5] = target: Sialic acid-binding Ig-like lectin 9 (Homo sapiens) (UniProt Q9Y336); assay: Hs-Siglec9 ALPHAscreen SOP 20170721; conditions: 10 µM
Sequence of Sialic acid-binding Ig-like lectin 9 (Homo sapiens) (Q9Y336 whole entry): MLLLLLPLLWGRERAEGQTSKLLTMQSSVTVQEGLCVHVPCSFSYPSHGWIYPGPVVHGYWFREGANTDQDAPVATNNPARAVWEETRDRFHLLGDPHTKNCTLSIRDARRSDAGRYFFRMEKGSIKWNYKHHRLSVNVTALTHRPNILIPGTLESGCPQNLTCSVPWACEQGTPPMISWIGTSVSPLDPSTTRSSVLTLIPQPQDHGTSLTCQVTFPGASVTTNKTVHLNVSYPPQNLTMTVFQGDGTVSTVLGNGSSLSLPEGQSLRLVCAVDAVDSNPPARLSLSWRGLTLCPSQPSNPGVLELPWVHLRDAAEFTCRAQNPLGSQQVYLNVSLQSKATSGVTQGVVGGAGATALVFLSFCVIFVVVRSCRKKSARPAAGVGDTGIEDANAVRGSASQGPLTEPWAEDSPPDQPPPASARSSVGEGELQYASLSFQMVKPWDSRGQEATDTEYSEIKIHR

Trypanosoma cruzi = assay: Trypanosoma cruzi phosphomannomutase and mannose-1-phosphate guanylyltransferase assay; assay type: functional; conditions: 10 µM
[6] = target: T3, Arginase-2, mitochondrial (Homo sapiens) (UniProt P78540); assay: in vitro enzyme assay to detect the production of urea directly proportional to the activity of Arginase II; assay type: functional; conditions: 33.3 µM; also: in the data most compounds retested in dose-response had high values
T3 sequence (whole entry): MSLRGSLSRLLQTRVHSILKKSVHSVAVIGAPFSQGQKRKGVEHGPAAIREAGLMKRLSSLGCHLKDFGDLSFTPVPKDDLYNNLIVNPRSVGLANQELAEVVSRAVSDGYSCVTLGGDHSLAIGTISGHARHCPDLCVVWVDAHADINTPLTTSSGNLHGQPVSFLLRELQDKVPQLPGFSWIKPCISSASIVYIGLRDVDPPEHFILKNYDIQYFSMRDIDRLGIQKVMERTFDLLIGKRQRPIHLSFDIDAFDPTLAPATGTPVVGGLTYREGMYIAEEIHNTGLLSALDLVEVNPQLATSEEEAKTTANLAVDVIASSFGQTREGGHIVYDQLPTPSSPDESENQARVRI

[7] = target: T4, Proteasome subunit beta (Trypanosoma cruzi) (UniProt O96673); assay: Trypanosoma cruzi proteasome chymotrypsin-like activity (TcProtChymo) assay.; also: in the data most compounds retested in dose-response had high values; assay type: functional; conditions: 9.37 µM
T4 sequence (whole entry): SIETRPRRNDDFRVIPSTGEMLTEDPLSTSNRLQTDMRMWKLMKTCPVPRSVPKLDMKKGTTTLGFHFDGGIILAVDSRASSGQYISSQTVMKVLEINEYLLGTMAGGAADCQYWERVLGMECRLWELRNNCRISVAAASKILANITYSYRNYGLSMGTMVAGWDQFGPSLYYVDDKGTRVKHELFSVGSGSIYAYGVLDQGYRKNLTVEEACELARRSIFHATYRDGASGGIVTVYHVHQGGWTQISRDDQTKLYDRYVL

Homo sapiens = organism: Homo sapiens; assay: To identify inhibition of the IFN signalling (Jak-Stat) pathway via expression of an eGFP reporter gene under the control of an IFN-stimulated response element (ISRE) containing MxA promoter.; assay type: functional; conditions: 30 µM
[8] = target: Shiga toxin 2 (Escherichia coli O157:H7) (UniProt P09385+P09386); assay: E. coli 0.157:H7 Shiga Toxin SOP - stx2 screening assay; assay type: functional; conditions: 30 µM
[9] = target: T5, Tyrosyl-tRNA synthetase, putative (Trypanosoma cruzi (strain CL Brener)) (UniProt Q4DSP6); assay: Trypanosoma cruzi tyrosyl tRNA synthetase (TcYRS) _High Tyrosine SOP; assay type: functional; conditions: 30 µM; also: in the data most compounds retested in dose-response had high values
T5 sequence (whole entry): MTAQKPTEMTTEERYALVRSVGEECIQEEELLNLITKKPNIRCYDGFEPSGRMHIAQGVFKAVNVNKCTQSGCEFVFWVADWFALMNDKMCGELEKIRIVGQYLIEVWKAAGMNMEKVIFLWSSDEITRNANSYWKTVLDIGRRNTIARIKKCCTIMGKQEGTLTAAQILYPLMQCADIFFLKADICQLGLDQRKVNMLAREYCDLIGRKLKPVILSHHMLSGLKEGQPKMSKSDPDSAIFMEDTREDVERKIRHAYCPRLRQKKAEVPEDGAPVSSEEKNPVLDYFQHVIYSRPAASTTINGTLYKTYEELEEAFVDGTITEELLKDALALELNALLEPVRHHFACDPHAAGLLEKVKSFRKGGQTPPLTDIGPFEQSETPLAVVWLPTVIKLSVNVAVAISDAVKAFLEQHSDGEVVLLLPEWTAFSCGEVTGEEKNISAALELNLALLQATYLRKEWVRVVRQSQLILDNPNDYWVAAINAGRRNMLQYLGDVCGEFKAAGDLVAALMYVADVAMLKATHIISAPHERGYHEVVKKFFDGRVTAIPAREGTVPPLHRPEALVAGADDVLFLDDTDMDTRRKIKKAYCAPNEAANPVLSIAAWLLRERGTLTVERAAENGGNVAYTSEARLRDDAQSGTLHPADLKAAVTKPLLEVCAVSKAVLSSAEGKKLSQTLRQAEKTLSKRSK

[10] = target: T5, Tyrosyl-tRNA synthetase, putative (Trypanosoma cruzi (strain CL Brener)); assay: Trypanosoma cruzi tyrosyl tRNA synthetase (TcYRS) SOP; assay type: functional; conditions: 30 µM
[11] = target: Chromo domain-containing protein 1 (Saccharomyces cerevisiae (strain ATCC 204508 / S288c) (Baker's yeast)) (UniProt P32657); assay: ScCHD-1 Enzyme Inhibition Assay; assay type: functional; conditions: 30 µM; also: in the data most compounds retested in dose-response had high values
Sequence of Chromo domain-containing protein 1 (Saccharomyces cerevisiae (strain ATCC 204508 / S288c) (Baker's yeast)) (P32657 whole entry, the tested form may be a part): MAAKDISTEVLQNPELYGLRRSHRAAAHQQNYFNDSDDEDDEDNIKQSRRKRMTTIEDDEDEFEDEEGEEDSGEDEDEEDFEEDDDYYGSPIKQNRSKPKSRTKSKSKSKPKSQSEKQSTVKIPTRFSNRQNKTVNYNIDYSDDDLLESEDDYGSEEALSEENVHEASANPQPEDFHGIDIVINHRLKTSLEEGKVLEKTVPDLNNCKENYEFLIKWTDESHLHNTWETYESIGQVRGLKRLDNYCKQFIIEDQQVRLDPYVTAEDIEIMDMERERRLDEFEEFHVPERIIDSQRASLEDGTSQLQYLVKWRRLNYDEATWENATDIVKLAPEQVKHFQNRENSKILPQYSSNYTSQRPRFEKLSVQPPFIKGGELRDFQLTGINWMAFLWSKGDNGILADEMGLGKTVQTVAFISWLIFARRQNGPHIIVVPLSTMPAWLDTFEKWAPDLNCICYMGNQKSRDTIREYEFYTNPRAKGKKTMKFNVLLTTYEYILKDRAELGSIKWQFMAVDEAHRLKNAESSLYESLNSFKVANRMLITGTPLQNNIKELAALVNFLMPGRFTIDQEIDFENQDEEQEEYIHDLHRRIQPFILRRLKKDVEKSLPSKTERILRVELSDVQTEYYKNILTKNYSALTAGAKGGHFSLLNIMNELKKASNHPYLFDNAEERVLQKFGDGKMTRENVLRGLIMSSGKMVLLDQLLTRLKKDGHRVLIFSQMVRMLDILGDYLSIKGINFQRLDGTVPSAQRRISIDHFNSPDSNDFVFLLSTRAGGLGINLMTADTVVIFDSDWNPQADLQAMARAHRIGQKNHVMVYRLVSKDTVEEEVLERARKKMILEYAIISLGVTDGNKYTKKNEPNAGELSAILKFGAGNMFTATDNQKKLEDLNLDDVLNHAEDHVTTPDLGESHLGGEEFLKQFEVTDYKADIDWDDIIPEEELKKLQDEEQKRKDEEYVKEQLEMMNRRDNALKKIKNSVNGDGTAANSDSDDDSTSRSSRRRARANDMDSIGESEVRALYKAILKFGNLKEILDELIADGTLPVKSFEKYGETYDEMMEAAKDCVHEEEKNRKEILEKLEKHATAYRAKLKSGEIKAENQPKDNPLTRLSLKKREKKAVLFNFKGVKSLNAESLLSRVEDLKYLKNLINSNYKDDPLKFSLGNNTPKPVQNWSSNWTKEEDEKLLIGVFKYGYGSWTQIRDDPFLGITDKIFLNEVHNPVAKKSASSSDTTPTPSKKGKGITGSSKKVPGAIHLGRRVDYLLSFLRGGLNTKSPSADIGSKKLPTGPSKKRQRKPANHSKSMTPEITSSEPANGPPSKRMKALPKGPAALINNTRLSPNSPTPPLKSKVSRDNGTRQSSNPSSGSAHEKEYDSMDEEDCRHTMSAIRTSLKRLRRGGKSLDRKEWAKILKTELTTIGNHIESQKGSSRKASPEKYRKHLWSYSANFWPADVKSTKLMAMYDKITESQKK

Sequence of Protein translocase subunit SecA (Escherichia coli (strain K12)) (P10408 whole entry): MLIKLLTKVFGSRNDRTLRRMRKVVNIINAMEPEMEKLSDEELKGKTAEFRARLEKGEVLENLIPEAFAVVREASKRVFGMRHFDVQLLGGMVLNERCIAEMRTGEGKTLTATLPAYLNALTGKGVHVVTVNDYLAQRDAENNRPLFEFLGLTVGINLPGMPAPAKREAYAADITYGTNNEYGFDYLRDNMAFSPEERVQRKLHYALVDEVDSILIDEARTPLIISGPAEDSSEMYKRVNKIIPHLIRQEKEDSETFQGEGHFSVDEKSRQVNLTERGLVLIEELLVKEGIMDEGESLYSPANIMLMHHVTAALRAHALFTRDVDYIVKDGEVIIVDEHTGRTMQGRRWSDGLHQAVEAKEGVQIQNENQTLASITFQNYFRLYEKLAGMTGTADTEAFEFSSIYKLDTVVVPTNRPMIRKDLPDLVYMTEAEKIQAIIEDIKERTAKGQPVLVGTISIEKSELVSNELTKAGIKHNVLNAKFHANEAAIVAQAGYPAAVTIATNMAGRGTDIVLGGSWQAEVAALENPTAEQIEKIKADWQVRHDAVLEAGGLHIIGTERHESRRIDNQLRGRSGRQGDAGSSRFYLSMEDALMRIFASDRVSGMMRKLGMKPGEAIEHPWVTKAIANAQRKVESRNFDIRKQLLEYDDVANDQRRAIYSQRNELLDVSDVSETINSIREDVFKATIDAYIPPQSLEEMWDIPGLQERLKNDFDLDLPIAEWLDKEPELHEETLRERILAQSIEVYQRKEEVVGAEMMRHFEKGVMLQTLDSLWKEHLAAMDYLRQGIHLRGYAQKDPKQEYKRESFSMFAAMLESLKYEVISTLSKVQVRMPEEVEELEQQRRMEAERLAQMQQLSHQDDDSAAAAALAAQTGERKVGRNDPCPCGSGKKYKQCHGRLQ

| SMILES | Percent Effect [1] | Percent Effect [2] | Percent Effect [3] | Percent Effect [4] | Percent Effect [5] | Percent Effect (Trypanosoma cruzi) | Percent Effect [6] | Percent Effect [7] | Percent Effect (Homo sapiens) | Percent Effect [8] | Percent Effect [9] | Percent Effect [10] | Percent Effect [11] |
| --- | --- | --- | --- | --- | --- | --- | --- | --- | --- | --- | --- | --- | --- |
| CN(C)C(=O)CN1C[C@@H]2CC[C@H](C1)N(C(=O)Cc1ccccc1Cl)C2 | -7.08% | -8.22% | 1.5% | 3.48% | -0.0171% | -5.16% | 0.798% | 9.16% | -4.89% | -30.4% | 0% | -23.5% | -1.84% |
| CN1CCCC(Cc2cncc(Br)c2)CC1 (configuration not stated) | -3.64% | 1.35% | -6.03% | 13.7% | -1.84% | 5.73% | 0.232% | 9.05% | -10.1% | -7.14% | 20.4% | 22.1% | -20.8% |
| COCC(=O)NC(C)Cc1cccc(OC)c1 (configuration not stated) | -1.72% | 13.2% | -2.52% | 3.57% | 6.63% | 6.77% | -0.383% | 11.5% | 8.48% | 24.3% | 10.3% | 21.9% | -8.88% |
| COCc1cncc2c1CCN(Cc1ccccn1)C2 | -5.11% | 5.41% | 3.14% | -2.9% | -3.72% | -0.391% | 4.58% | 14.4% | 2.95% | -55.7% | 14.8% | 23.2% | 1.79% |
| O=C([C@H]1C[C@H]2OCC[C@H]2N(Cc2ccncc2)C1)N1CCCCO1 | -5.42% | 18.7% | 0.349% | -3.96% | -0.793% | 5.6% | -46.4% | 15.9% | -2.86% | -11.8% | 8.33% | 25% | -6.46% |
| CCN(CC)C(=O)c1ccc(NC(=O)CNc2ccc(F)cc2Cl)cc1 | -1.29% | 10.5% | 5.36% | 5.61% | 3.25% | 2.04% | 0% | 16.6% | -29.3% | -38.1% | 9.57% | 15.6% | -3.17% |
| O=C(NC[C@]12COC[C@H]1CN(Cc1cccnc1)C2)c1ccno1 | 0.292% | 13.3% | 0.956% | 8.36% | -8.01% | -4.13% | -0.233% | 2.73% | -4.47% | -10.4% | 9.57% | 19.2% | -7.79% |
| CCc1nc(CNC(C)Cn2cccn2)cs1 (configuration not stated) | -1.58% | 13.5% | 5.32% | -19.1% | 12.1% | 2.36% | -12% | 9.73% | 14.4% | 9.22% | 12.3% | 30.9% | -13.1% |
| CCOCC(O)CN1CCN(C(=O)Cc2ccccc2Cl)CC1 (configuration not stated) | -5.33% | 0% | -2.7% | 8.88% | -1.32% | -8.08% | 4.21% | 9.36% | 14% | 19.1% | 0.49% | -2.44% | -1.37% |

— ChEMBL document CHEMBL3988442, “University of Dundee, Small-Polar-MMV Screening Library” (2021)
